Shown are actives, neighbours in structure and some others; about 1.6% of the full set was active somewhere.
KCNQ2 inh: blocks the rat KCNQ2 potassium channel. O88943. CHO-K1 KCNQ2, FluxOR thallium flux, 20 min; hits give low values. B-score at 10 µM. 310,000 tested, 1.1% active. AID 2156;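 active = fluorescence ratio B-score at most minus 3 library SDs, with starting brightness B-score within 2 library SDs, cut at about -5.5 in these data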
KCNQ2 pot: KCNQ2 (rat) channel potentiation. O88943. CHO-K1 KCNQ2, FluxOR thallium flux fluorescence; hits give high values. B-score at 10 µM. 310,000 tested, 0.54% active. AID 2239;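 active = fluorescence ratio B-score at least 3 SD of library B-scores, with initial fluorescence B-score within 3 of them, cut at about 5.3 in these data; same plate scores as AID 2156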;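 also: B-score of peak minus minimum over baseline fluorescence ratio after K+ and Tl+ stimulus; positive B-score means potentiation of KCNQ2 with more thallium influx and brighter signal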
Kir21 confirm: confirmation of mouse Kir2.1 potassium channel inhibitors | shares compounds with KCNQ2 pot | Kir2.1-expressing cells, FluxOR thallium flux fluorescence; hits give low values | Tl flux remaining, % of negative control (hits give low values), % at 10 µM | 2,300 tested, 41% active | AID 2032;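 active = Primary-screen hit whose thallium flux fell at least 3 control SD below untreated wells in both duplicates, with normal baseline fluorescence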;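 also: 0% = blank wells without stimulus and 100% = stimulated no-compound controls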
HEK293 Tl flux: alters thallium flux in parental HEK293 cells, Kir2.1 counter-screen; FluxOR signal as % of negative control (100 = no effect), % at 10 µM; AID 2105; shares compounds with KCNQ2 pot; FluxOR thallium flux fluorescence; 0% = unstimulated blank wells; 2,300 tested, 19% active;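 active = dye signal at least 3 control SD above or below untreated wells in both duplicates, raw fluorescence within 3, either direction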;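 also: percent is based on the flux ratio of peak minus minimum fluorescence over baseline F0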
CHO-K1 Tl ctr: counter-screen for KCNQ2 potentiators: effect in parental CHO-K1 cells. FluxOR thallium flux fluorescence; zero = vehicle mean+3SD, 100% = vehicle-minus-blank window. shares compounds with KCNQ2 pot. activity increase over 3SD of controls, % at 10 µM. 1,200 tested, 43% active;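 active = signal rise of at least 3 SD above the untreated control mean, in both duplicate wells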;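 also: counter screen of KCNQ2 potentiator hits so any rise reflects channel-independent effects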
KCNQ1 sel pot: selectivity of KCNQ2 potentiators: effect on human KCNQ1. shares compounds with KCNQ2 pot. CHO KCNQ1 stable, FluxOR thallium flux fluorescence; beyond 3SD, as % of vehicle-control signal. activation over 3SD threshold, % at 10 µM. 1,200 tested, 28% active;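 active = fluorescence ratio rise of at least 3 SD of vehicle wells above their mean, in both replicate wells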;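 also: 0% = vehicle mean plus 3 SD and 100% = vehicle minus unstimulated blank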
Target sequence (P51787 whole entry, looked up): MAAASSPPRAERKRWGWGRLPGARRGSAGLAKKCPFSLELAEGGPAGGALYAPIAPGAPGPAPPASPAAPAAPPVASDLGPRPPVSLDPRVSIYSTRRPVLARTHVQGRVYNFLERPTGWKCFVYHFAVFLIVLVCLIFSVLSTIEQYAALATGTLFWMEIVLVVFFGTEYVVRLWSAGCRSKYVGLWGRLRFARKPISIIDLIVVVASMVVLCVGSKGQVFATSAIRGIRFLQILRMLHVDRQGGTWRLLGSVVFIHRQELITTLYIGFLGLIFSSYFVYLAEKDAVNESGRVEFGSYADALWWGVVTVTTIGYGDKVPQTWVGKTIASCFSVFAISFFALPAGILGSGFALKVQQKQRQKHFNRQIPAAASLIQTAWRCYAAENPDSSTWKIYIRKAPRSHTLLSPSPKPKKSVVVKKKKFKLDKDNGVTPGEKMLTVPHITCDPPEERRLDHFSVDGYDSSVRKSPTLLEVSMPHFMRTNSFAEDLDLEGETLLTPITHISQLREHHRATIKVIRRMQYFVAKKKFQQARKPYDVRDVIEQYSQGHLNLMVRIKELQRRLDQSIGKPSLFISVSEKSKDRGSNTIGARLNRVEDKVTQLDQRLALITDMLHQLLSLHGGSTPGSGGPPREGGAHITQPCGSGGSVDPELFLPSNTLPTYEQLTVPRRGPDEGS
KCNQ2 pot confirm: rat KCNQ2 channel potentiator confirmation; shares compounds with KCNQ2 pot; CHO-KCNQ2 cells, FluxOR thallium flux fluorescence; potentiation, less the hit threshold, % at 10 µM; 1,200 tested, 68% active; AID 2287;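 active = fluorescence ratio rising 3 SD or more over the vehicle control mean in both replicates, plus primary screen hit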;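 also: peak minus minimum thallium fluorescence divided by baseline after K/Tl stimulus; 0% = vehicle mean plus 3 SD and 100% = vehicle minus unstimulated blank difference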
Kir2-1 sel: selectivity of KCNQ2 potentiators: effect on mouse Kir2.1; shares compounds with KCNQ2 pot; activity over 3SD threshold, % at 10 µM; HEK293 Kir2.1, FluxOR thallium flux fluorescence; 1,200 tested, 2% active;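 active = fluorescence ratio rise of at least 3 SD above the vehicle-control mean, seen in both replicates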;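 also: 0% = vehicle mean plus 3 SD and 100% = vehicle minus no-stimulus blank window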
KCNQ2 W236L pot: KCNQ2 potentiators acting on retigabine-insensitive rat KCNQ2 W236L mutant; shares compounds with KCNQ2 pot; CHO KCNQ2-W236L, automated patch clamp current; current increase over 3SD of negative controls (%), hits give high values, % at 25 µM; 940 tested, 10% active;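 active = current increase at least 3 SD of the untreated controls above them in both duplicate recordings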
Numbers without * were called inactive; i = inactive; nt = no result given.

SMILES | KCNQ2 inh | KCNQ2 pot | Kir21 confirm | HEK293 Tl flux | CHO-K1 Tl ctr | KCNQ1 sel pot | KCNQ2 pot confirm | Kir2-1 sel | KCNQ2 W236L pot
Nc1c(Cl)cc(-c2csc(N3CCCC3c3nc4cc(Cl)c(N5CCCCC5)cc4n3CCCO)n2)cc1Cl (configuration not stated) | i | 19.6* | i | i | -13.2 | -49.6 | 37.7* | -23.1 | i
O=C1CN(C(=O)c2ccccc2F)C(c2ccccc2)c2cc(F)ccc2N1 (configuration not stated) | i | 2.56 | nt | nt | nt | nt | nt | nt | nt
Cc1cc(Cl)ccc1OCC(=O)Nc1ccccc1N1CCOCC1 | i | nt | nt | nt | nt | nt | nt | nt | nt
Cc1ccc2c(c1)N(CC(=O)N1CCCC1)C(=O)c1cccnc1O2 | i | nt | nt | nt | nt | nt | nt | nt | nt
O=C(Cn1c(=O)[nH]c2ccsc2c1=O)NC1CCCCC1 | i | 0.01 | nt | nt | nt | nt | nt | nt | nt
CCCCc1cc(=O)oc2cc(C)cc(OCC(=O)Nc3ccccn3)c12 | i | 0.14 | nt | nt | nt | nt | nt | nt | nt
O=C(C(Cc1ccccc1)n1cccc1)N1CCN(c2ccccc2)CC1 (configuration not stated) | i | nt | nt | nt | nt | nt | nt | nt | nt
COc1ccccc1C(=O)NNC(=O)C(=O)NC1CCCCC1 | i | 8.53* | i | 321.0%* | -6.4 | 33.3* | 41.8* | -17.8 | i
O=C1NCC(c2ccccc2)C1C(=O)N/N=C/c1ccc(Cl)s1 (configuration not stated) | i | nt | nt | nt | nt | nt | nt | nt | nt
Cc1ccc(-c2cc(C(=O)NCCCn3ccnc3)c3ccccc3n2)s1 | i | nt | nt | nt | nt | nt | nt | nt | nt
O=c1cc(O)nc(SC23CC4CC(CC(C4)C2)C3)[nH]1 | i | nt | nt | nt | nt | nt | nt | nt | nt
O=C(Nc1cccc2ncccc12)c1cccc(F)c1 | i | 0.17 | nt | nt | nt | nt | nt | nt | nt
CN(C)c1ccc(/C=C(\C#N)C(=O)c2ccccc2)cc1 | i | 1.3 | nt | nt | nt | nt | nt | nt | nt
Cc1cccc(C2c3[nH]c4ccccc4c3CCN2C(=O)c2cc(C(C)C)nc(N)n2)n1 (configuration not stated) | i | nt | nt | nt | nt | nt | nt | nt | nt
Cc1cccc(NC(=O)CCCc2ccccc2)c1 | i | nt | nt | nt | nt | nt | nt | nt | nt
COC(=O)/C=C1\OC(c2ccccc2)=CC1=O | -12.7* | -12.7 | 53.5%* | 66.0%* | nt | nt | nt | nt | nt
Cc1ccc(N(C)C(=O)c2ccc(CNc3c(N4CCC(C)CC4)c(=O)c3=O)cc2)cc1 | i | 1.4 | nt | nt | nt | nt | nt | nt | nt
O=C(OCc1ccc([N+](=O)[O-])cc1)c1ccc(N2CCCC2)c([N+](=O)[O-])c1 | i | nt | nt | nt | nt | nt | nt | nt | nt
Cc1ccc(-n2cccc2C(=S)N=P(N(C)C)(N(C)C)N(C)C)cc1 | i | nt | i | i | nt | nt | nt | nt | nt
CSc1ncc(Cl)c(C(=O)Nc2nnc(SC/C=C/c3ccccc3)s2)n1 | i | 5.48* | i | i | 6.5* | -27.7 | -2.2 | -35.9 | i
CCCCCCCn1c(=N)n(CC(O)c2ccco2)c2ccccc21 (configuration not stated) | i | 3.18 | 45.0%* | i | nt | nt | nt | nt | nt
N=C1S/C(=C\c2ccc(-c3cccc(Cl)c3)o2)C(=O)N1c1nccs1 | i | 6.54* | i | i | -7.3 | -21.6 | 6.8* | -38.9 | i
Cc1ccc(S(=O)(=O)NCC(=O)N(CC(=O)NCC2CCCO2)c2ccc(Cl)cc2)cc1 (configuration not stated) | i | 0.03 | nt | nt | nt | nt | nt | nt | nt
COc1ccc([N+](=O)[O-])cc1NC(=S)NC(C)=O | i | 0.92 | nt | nt | nt | nt | nt | nt | nt
CCOC(=O)C(=O)Nc1nc(-c2ccccc2)c(-c2ccccc2)o1 | i | nt | nt | nt | nt | nt | nt | nt | nt
SMILES | KCNQ2 inh | KCNQ2 pot | Kir21 confirm | HEK293 Tl flux | CHO-K1 Tl ctr | KCNQ1 sel pot | KCNQ2 pot confirm | Kir2-1 sel | KCNQ2 W236L pot
CCN(C)Cc1c(C(=O)N2CCc3ccccc3C2)nc2ccc(Cl)cn12 | i | nt | nt | nt | nt | nt | nt | nt | nt
S=c1nc(C2CCCCC2)n(-c2ccccc2)[nH]1 | i | 10.7* | i | 261.5%* | 41.7* | -12.0 | 22.3* | -31.9 | i
O=C(NC(=S)Nc1ccccc1)c1csnn1 | i | 18.1* | i | 487.0%* | -18.0 | -12.7 | 73.3* | -4.7 | i
O=C(CSc1ccc(Br)cc1)NCC(c1cccs1)N1CCOCC1 (configuration not stated) | i | 6.81* | nt | nt | -20.3 | -4.2 | 7.9* | -58.3 | i
O=C(Cc1ccccc1)Nc1cc(Cl)ccc1Sc1ccccc1 | i | nt | nt | nt | nt | nt | nt | nt | nt
Cc1cc(C)c2nc(N(CCCN(C)C)C(=O)c3ccc4c(c3)OCCO4)sc2c1 | -5.83* | -5.83 | 50.5%* | i | nt | nt | nt | nt | nt
O=C(NC(=S)N(CCCCO)C1CCCCC1)c1sc2ccccc2c1Cl | i | 17.5* | i | i | 29.6* | 27.6* | 56.4* | -7.7 | i
CCn1nc(NC(=O)C(C)(C)C)c2cc3cccc(C)c3nc21 | i | 8.5* | i | i | 19.8* | 3.4* | -81.2 | -31.2 | i
OCCCn1c(C2CCCN2c2nc(-c3ccc(Cl)cc3)cs2)nc2cc(Cl)c(N3CCCCC3)cc21 (configuration not stated) | i | 8.14* | i | i | 13.4* | -21.1 | 8.9* | -26.3 | i
O=C(Nc1nc(-c2ccccc2)cs1)C1CCCCN1S(=O)(=O)c1ccccc1 (configuration not stated) | i | nt | nt | nt | nt | nt | nt | nt | nt
CCC(NC(=S)NC1CCCCC1)c1ccc(C)cc1 (configuration not stated) | i | 22* | i | i | -6.5 | -14.8 | 71.2* | -46.2 | i
CC(NC(=O)c1ccccc1Cl)c1nnc(SCC(=O)Nc2ccc(C(=O)O)cc2)n1C (configuration not stated) | i | 1.11 | nt | nt | nt | nt | nt | nt | nt
O=C(c1cccnc1NCc1ccc(F)cc1)N1CCOCC1 | i | 0.19 | nt | nt | nt | nt | nt | nt | nt
O=C(NCc1ccc2c(c1)OCO2)c1cc(=O)[nH]c2ccccc12 | i | nt | nt | nt | nt | nt | nt | nt | nt
NS(=O)(=O)c1ccc(CCNC(=O)CCc2nc3sc4c(c3c(=O)[nH]2)CCCC4)cc1 | i | 0.51 | nt | nt | nt | nt | nt | nt | nt
CCCOC(=O)C1[C@H]2C(=O)N(CCCOC)C[C@]23C=C[C@H]1O3 (some centres not stated) | i | 0.82 | nt | nt | nt | nt | nt | nt | nt
CCCC(=O)NC(Nc1ccccc1F)C(Cl)(Cl)Cl (configuration not stated) | i | 0.26 | 58.0%* | 62.5%* | nt | nt | nt | nt | nt
Cc1nc(N(C)Cc2ccccc2)c2c(C)c(C)sc2n1 | i | nt | nt | nt | nt | nt | nt | nt | nt
COc1cc(OC)c(OC)cc1CN(C)C(c1ccccc1)c1nnnn1-c1ccccc1C (configuration not stated) | i | nt | nt | nt | nt | nt | nt | nt | nt
O=CC1=C(c2ccccc2)Oc2ccccc2O1 | i | nt | 52.0%* | i | nt | nt | nt | nt | nt
Cc1sc(NC(=O)CN2CCOCC2)c(C(=O)c2ccccc2)c1C | i | nt | nt | nt | nt | nt | nt | nt | nt
CCCn1c(NCc2ccccn2)nc2ccccc21 | i | 1.87 | nt | nt | nt | nt | nt | nt | nt
Cc1ccc(Nc2ccc(NCc3ccccc3)nn2)cc1C | i | nt | nt | nt | nt | nt | nt | nt | nt

Source: PubChem BioAssay
